# Test results: PubChem BioAssay AID1508601 (ICCB-Longwood Screening Facility, Harvard Medical School, 2020)
# Hit rate of the full screen: of about 5,700 compounds, about 85 (1%) were called active. No stated cut-off is given here; in the data, active means p53-positive nuclei above about 36% (passing the limit was not always enough); inactive means the rest. Only a selection was taken, and actives are over-represented in it overall.
# Legend:
# [1] = nuclear p53 accumulation, HPV+ cells – imaging, p53-positive nuclei imaging, 24 h, 48 h (AID 1508601); settings: 24/48 h
# [2] = target: Cellular tumor antigen p53 (Homo sapiens) (UniProt P04637); assay: as above; settings: 24/48 h, stronger effect = higher value
# [3] = measured here: cell number at 24 h, Library stock concentration: 80 uM
# [4] = measured here: cell number at 24 h, Library stock concentration: 400 uM
# [5] = measured here: cell number at 24 h, Library stock concentration: 2 mM
# [6] = measured here: cell number at 24 h, Library stock concentration: 10 mM
# [7] = measured here: cell number at 48 h, Library stock concentration: 80 uM
# [8] = measured here: cell number at 48 h, Library stock concentration: 400 uM
# [9] = measured here: cell number at 48 h, Library stock concentration: 2 mM
# [10] = measured here: cell number at 48 h, Library stock concentration: 10 mM
# [11] = Library stock concentration: 80 uM
# [12] = Library stock concentration: 400 uM
# [13] = Library stock concentration: 2 mM
# [14] = Library stock concentration: 10 mM
# [15] = measured here: p53 positive nuclei at 24 h, Library stock concentration: 80 uM
# [16] = measured here: p53 positive nuclei at 24 h, Library stock concentration: 400 uM
# [17] = measured here: p53 positive nuclei at 24 h, Library stock concentration: 2 mM
# [18] = measured here: p53 positive nuclei at 24 h, Library stock concentration: 10 mM
# [19] = measured here: cell number at 24 h, Library stock concentration: 3.33 mM
# [20] = measured here: cell number at 48 h, Library stock concentration: 3.33 mM
# [21] = Library stock concentration: 3.33 mM
# [22] = measured here: p53 positive nuclei at 24 h, Library stock concentration: 3.33 mM
# [23] = measured here: cell number at 24 h, concentration not given here
# [24] = measured here: cell number at 48 h, concentration not given here
# [25] = measured here: p53 positive nuclei at 24 h, concentration not given here
# Sequence of Cellular tumor antigen p53 (Homo sapiens) (P04637 whole entry, looked up): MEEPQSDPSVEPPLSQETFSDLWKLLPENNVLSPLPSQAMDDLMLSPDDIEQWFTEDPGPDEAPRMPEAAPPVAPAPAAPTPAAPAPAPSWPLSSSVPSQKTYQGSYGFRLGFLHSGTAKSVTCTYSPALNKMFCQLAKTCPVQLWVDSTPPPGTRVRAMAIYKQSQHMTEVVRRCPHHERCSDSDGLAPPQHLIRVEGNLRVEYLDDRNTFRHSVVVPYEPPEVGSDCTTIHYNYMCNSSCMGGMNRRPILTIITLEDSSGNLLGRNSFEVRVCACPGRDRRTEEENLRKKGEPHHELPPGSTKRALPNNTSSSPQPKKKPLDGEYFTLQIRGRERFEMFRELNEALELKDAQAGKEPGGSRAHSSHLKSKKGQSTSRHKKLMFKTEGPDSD
compound,measurement,setting,value
CCN1CCN(Cc2ccc(Nc3ncc4c(n3)N(C)c3ccccc3C(=O)N4C)cc2C(F)(F)F)CC1,"nuclei count, normalised",[1]; [3],77.9%
same,"nuclei count, normalised",[1]; [4],81%
same,"nuclei count, normalised",[1]; [5],52.5%
same,"nuclei count, normalised",[1]; [6],35.9%
same,"nuclei count, normalised",[1]; [7],81.7%
same,"nuclei count, normalised",[1]; [8],83.6%
same,"nuclei count, normalised",[1]; [9],35.4%
same,"nuclei count, normalised",[1]; [10],19.9%
same,"p53-positive nuclei, normalised",[2]; [11],-0.0235% (inactive)
same,"p53-positive nuclei, normalised",[2]; [12],-0.051% (inactive)
same,"p53-positive nuclei, normalised",[2]; [13],1.78% (inactive)
same,"p53-positive nuclei, normalised",[2]; [14],22.4% (inactive)
same,"p53-positive nuclei, normalised",[2]; [15],-0.148%
same,"p53-positive nuclei, normalised",[2]; [16],-0.0416%
same,"p53-positive nuclei, normalised",[2]; [17],-0.148%
same,"p53-positive nuclei, normalised",[2]; [18],33.5%
CC1CCO[C@H]2Cn3cc(C(=O)NCc4ccc(F)cc4F)c(=O)c(O)c3C(=O)N12 (some centres not stated),"nuclei count, normalised",[1]; [19],106%
same,"nuclei count, normalised",[1]; [20],103%
same,"p53-positive nuclei, normalised",[2]; [21],-0.143% (inactive)
same,"p53-positive nuclei, normalised",[2]; [22],-0.188%
CCCCC[C@H](O)/C=C/[C@H]1C2CC(CO2)[C@@H]1C/C=C\CCCC(=O)O (some centres not stated),"nuclei count, normalised",[1]; [23],83.4%
same,"nuclei count, normalised",[1]; [24],84.7%
same,"p53-positive nuclei, normalised",[2]; concentration not given here,0.109% (inactive)
same,"p53-positive nuclei, normalised",[2]; [25],0.00988%
CN1CCN(C(=S)SSC(=S)N2CCN(C)CC2)CC1,"nuclei count, normalised",[1]; [3],108%
same,"nuclei count, normalised",[1]; [4],109%
same,"nuclei count, normalised",[1]; [5],60.3%
same,"nuclei count, normalised",[1]; [6],52.3%
same,"nuclei count, normalised",[1]; [7],109%
same,"nuclei count, normalised",[1]; [8],109%
same,"nuclei count, normalised",[1]; [9],53.9%
same,"nuclei count, normalised",[1]; [10],37.3%
same,"p53-positive nuclei, normalised",[2]; [11],-0.131% (inactive)
same,"p53-positive nuclei, normalised",[2]; [12],-0.138% (inactive)
same,"p53-positive nuclei, normalised",[2]; [13],39.2% (active)
same,"p53-positive nuclei, normalised",[2]; [14],89.9% (active)
same,"p53-positive nuclei, normalised",[2]; [15],-0.116%
same,"p53-positive nuclei, normalised",[2]; [16],-0.0641%
same,"p53-positive nuclei, normalised",[2]; [17],99.7%
same,"p53-positive nuclei, normalised",[2]; [18],111%
CCN(CC)C(=O)N1CCN(C)CC1,"nuclei count, normalised",[1]; [23],108%
same,"nuclei count, normalised",[1]; [24],102%
same,"p53-positive nuclei, normalised",[2]; concentration not given here,0.000717% (inactive)
same,"p53-positive nuclei, normalised",[2]; [25],-0.0826%
CC(C)(CO)c1cc2cc(NC(=O)C3(c4ccc5c(c4)OC(F)(F)O5)CC3)c(F)cc2n1CC(O)CO (configuration not stated),"nuclei count, normalised",[1]; [3],99.2%
same,"nuclei count, normalised",[1]; [4],104%
same,"nuclei count, normalised",[1]; [5],106%
same,"nuclei count, normalised",[1]; [19],118%
same,"nuclei count, normalised",[1]; [6],113%
same,"nuclei count, normalised",[1]; [7],105%
same,"nuclei count, normalised",[1]; [8],107%
same,"nuclei count, normalised",[1]; [9],110%
same,"nuclei count, normalised",[1]; [20],120%
same,"nuclei count, normalised",[1]; [10],111%
same,"p53-positive nuclei, normalised",[2]; [11],0.0351% (inactive)
same,"p53-positive nuclei, normalised",[2]; [12],0.0964% (inactive)
same,"p53-positive nuclei, normalised",[2]; [13],-0.0537% (inactive)
same,"p53-positive nuclei, normalised",[2]; [21],-0.0559% (inactive)
same,"p53-positive nuclei, normalised",[2]; [14],0.115% (inactive)
same,"p53-positive nuclei, normalised",[2]; [15],0.0925%
same,"p53-positive nuclei, normalised",[2]; [16],0.0862%
same,"p53-positive nuclei, normalised",[2]; [17],-0.0708%
same,"p53-positive nuclei, normalised",[2]; [22],-0.244%
same,"p53-positive nuclei, normalised",[2]; [18],0.119%
O=C(c1cc(-c2cncnc2)nc2cc(F)ccc12)N1CCCC1Cc1cccnc1 (configuration not stated),"nuclei count, normalised",[1]; [23],109%
same,"nuclei count, normalised",[1]; [24],110%
same,"p53-positive nuclei, normalised",[2]; concentration not given here,0.0107% (inactive)
same,"p53-positive nuclei, normalised",[2]; [25],0.143%
O=C1CN2Cc3c(ccc(Cl)c3Cl)N=C2N1,"nuclei count, normalised","[1]; measured here: cell number at 24 h, Library stock concentration: 46 uM",88.7%
same,"nuclei count, normalised","[1]; measured here: cell number at 24 h, Library stock concentration: 278 uM",80.4%
same,"nuclei count, normalised","[1]; measured here: cell number at 24 h, Library stock concentration: 1.67 mM",83.9%
same,"nuclei count, normalised",[1]; [19],57.2%
same,"nuclei count, normalised",[1]; [6],75.8%
same,"nuclei count, normalised","[1]; measured here: cell number at 48 h, Library stock concentration: 46 uM",45.1%
same,"nuclei count, normalised","[1]; measured here: cell number at 48 h, Library stock concentration: 278 uM",38.3%
same,"nuclei count, normalised","[1]; measured here: cell number at 48 h, Library stock concentration: 1.67 mM",40.9%
same,"nuclei count, normalised",[1]; [20],24.8%
same,"nuclei count, normalised",[1]; [10],40.2%
same,"p53-positive nuclei, normalised",[2]; Library stock concentration: 46 uM,85.8% (active)
same,"p53-positive nuclei, normalised",[2]; Library stock concentration: 278 uM,88.2% (active)
same,"p53-positive nuclei, normalised",[2]; Library stock concentration: 1.67 mM,89.8% (active)
same,"p53-positive nuclei, normalised",[2]; [21],84.4% (active)
same,"p53-positive nuclei, normalised",[2]; [14],87% (active)
same,"p53-positive nuclei, normalised","[2]; measured here: p53 positive nuclei at 24 h, Library stock concentration: 46 uM",5.38%
same,"p53-positive nuclei, normalised","[2]; measured here: p53 positive nuclei at 24 h, Library stock concentration: 278 uM",6.86%
same,"p53-positive nuclei, normalised","[2]; measured here: p53 positive nuclei at 24 h, Library stock concentration: 1.67 mM",6.48%
same,"p53-positive nuclei, normalised",[2]; [22],11%
same,"p53-positive nuclei, normalised",[2]; [18],6.76%
O=C1OC2(c3ccc(O)cc3Oc3cc(Oc4ccc(O)cc4)ccc32)c2ccccc21 (configuration not stated),"nuclei count, normalised",[1]; [23],105%
same,"nuclei count, normalised",[1]; [24],107%
same,"p53-positive nuclei, normalised",[2]; concentration not given here,-0.0688% (inactive)
same,"p53-positive nuclei, normalised",[2]; [25],-0.118%
